# Source: publication PMC5700166
# Residue numbers refer to the chain shown, from its start.
# Key:
# Experiment in all cases: protein-binding microarray (PBM); PBM: ~300 nM protein, 6 mM HEPES pH 7.8, 80 mM KCl, 0.5 mM EDTA, 0.5 mM EGTA, 6% glycerol, 35 ng/ul poly-dIdC, 1% milk, 1 h, room temperature; Ap Aiptasia and Nv Nematostella (sea anemones) / Co Capsaspora / Aq Amphimedon (sponge) / Dm Drosophila / Hu human; RHD is the Rel homology domain; high values mean tight binding
# Conditions in all cases: dsDNA, one strand shown
# [1] = target: T1, GST-Ap-NF-kB RHD (Exaiptasia pallida (Aiptasia), UniProt A0A913YAJ5 2-422)
# T1 sequence: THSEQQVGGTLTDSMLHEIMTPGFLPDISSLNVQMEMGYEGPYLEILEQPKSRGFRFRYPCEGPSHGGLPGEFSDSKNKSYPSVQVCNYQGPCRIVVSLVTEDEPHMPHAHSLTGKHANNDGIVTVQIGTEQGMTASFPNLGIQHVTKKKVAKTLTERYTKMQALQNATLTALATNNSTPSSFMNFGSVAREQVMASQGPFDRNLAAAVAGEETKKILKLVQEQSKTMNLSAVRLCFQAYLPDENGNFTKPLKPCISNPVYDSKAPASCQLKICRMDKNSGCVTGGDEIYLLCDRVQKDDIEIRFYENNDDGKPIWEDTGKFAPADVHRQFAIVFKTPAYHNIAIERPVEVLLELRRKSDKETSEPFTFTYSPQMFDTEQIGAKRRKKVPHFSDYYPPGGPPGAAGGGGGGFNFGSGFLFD
# [2] = target: T2, GST-Nv-NF-kB (Cys allele) (Nematostella vectensis, UniProt E5G601 2-411)
# T2 sequence: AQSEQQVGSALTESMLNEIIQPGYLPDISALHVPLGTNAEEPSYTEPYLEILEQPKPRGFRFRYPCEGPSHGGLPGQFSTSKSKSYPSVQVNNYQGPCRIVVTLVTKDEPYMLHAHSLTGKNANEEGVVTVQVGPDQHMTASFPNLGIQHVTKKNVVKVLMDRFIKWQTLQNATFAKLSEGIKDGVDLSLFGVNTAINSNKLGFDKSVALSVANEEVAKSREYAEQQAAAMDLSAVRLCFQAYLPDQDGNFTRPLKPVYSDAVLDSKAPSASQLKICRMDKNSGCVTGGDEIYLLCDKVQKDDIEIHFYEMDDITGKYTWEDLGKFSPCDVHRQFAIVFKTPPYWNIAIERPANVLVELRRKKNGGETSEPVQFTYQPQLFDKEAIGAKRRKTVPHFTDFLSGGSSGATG
# [3] = target: T3, GST-Nv-NF-kB (Ser allele) (Nematostella vectensis, UniProt A7UNT2 2-411)
# T3 sequence: T2 sequence with Q21R, C66S, S207N, E215Q, V217A, E225K, A268E, D399E
# [4] = target: T4, GST-Co-NF-kB (Capsaspora owczarzaki, UniProt F1ARL5 200-546)
# T4 sequence: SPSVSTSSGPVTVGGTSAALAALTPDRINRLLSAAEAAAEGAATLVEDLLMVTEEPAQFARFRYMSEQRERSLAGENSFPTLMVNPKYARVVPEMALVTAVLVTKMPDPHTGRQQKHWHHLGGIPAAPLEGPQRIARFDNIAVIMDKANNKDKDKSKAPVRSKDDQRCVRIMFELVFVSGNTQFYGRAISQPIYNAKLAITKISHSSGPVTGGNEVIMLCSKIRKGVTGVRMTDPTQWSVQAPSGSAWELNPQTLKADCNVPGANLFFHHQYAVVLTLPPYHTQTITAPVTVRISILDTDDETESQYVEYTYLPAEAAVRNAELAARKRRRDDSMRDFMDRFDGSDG
# [5] = target: T5, GST-Dm-Relish (Drosophila melanogaster, UniProt Q94527 99-473)
# T5 sequence: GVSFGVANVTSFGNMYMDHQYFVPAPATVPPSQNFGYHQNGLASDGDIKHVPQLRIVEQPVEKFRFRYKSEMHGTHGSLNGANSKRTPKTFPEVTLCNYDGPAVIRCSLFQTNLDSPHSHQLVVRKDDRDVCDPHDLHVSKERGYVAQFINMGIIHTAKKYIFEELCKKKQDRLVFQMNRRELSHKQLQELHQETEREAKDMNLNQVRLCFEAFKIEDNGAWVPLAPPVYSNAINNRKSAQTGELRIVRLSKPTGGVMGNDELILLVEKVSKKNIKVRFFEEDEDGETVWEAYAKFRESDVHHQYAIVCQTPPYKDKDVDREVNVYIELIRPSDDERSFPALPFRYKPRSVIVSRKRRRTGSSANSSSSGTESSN
# [6] = target: T6, GST-Aq-NF-kB (Amphimedon queenslandica, UniProt A9Y5G7 2-389)
# T6 sequence: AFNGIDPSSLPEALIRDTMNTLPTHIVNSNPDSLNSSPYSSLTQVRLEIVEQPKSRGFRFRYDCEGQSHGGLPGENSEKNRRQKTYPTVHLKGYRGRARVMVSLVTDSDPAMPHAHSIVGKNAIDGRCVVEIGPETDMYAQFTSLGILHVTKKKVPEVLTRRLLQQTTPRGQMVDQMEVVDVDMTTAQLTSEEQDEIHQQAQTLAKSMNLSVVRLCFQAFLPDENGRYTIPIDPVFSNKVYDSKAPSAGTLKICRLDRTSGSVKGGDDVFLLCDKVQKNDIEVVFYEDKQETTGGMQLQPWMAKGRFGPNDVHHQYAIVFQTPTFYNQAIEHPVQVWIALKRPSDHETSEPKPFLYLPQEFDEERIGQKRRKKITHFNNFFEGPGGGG
# [7] = target: GST-Hu-p50 (Homo sapiens, UniProt P19838 7-356)
# Sequence of GST-Hu-p50 (P19838 7-356): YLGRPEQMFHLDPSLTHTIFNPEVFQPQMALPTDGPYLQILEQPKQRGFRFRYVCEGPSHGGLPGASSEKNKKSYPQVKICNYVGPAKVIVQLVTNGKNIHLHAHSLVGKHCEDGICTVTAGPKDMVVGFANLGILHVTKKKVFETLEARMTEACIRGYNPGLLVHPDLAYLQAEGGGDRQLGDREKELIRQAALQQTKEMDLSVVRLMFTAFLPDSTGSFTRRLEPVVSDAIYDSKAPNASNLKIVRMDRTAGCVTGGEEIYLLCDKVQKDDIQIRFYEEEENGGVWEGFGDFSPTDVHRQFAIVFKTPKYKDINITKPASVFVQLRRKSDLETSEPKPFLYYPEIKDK
Sequence,binding signal [1] [z-score],binding signal [2] [z-score],binding signal [3] [z-score],binding signal [4] [z-score],binding signal [5] [z-score],binding signal [6] [z-score],binding signal [7] [z-score]
CCGATTAACATCAGAAATTCCCCTGATGTTAATCGGGTCTTGATTCGCTTGACGCTGCTG,9.89,12.3,13.2,8.74,8.87,8.89,7.96
CCGATTAACATCAGGGGATGTGCTGATGTTAATCGGGTCTTGATTCGCTTGACGCTGCTG,3.15,3.45,5.32,1.81,1.41,2.79,3.33
CCGATTAACATCAGGGGATCCCCTGATGTTAATCGGGTCTTGATTCGCTTGACGCTGCTG,14.6,11.6,12.1,7.53,10.8,11.3,7.87
CCGATTAACATCAGGGGACTACCTGATGTTAATCGGGTCTTGATTCGCTTGACGCTGCTG,7.56,5.88,4.89,2.47,7.3,7.36,4.79
CCGATTAACATCAGAAAACCCCATGATGTTAATCGGGTCTTGATTCGCTTGACGCTGCTG,6.36,5.53,4.86,1.75,8.35,5.03,5.88
CCGATTAACATCACGGGGATCCCTGATGTTAATCGGGTCTTGATTCGCTTGACGCTGCTG,8.72,5.48,5.51,4.27,9.65,5.88,4.51
CCGATTAACATCAAACAGCCCCCTGATGTTAATCGGGTCTTGATTCGCTTGACGCTGCTG,3.65,4.11,2.49,1.91,2.9,5.29,3.92
CCGATTAACATCAGACAATCCCCTGATGTTAATCGGGTCTTGATTCGCTTGACGCTGCTG,6.6,7.1,7.4,2.24,4.95,5.98,5.79
CCGATTAACATCAAATGCCCCCCTGATGTTAATCGGGTCTTGATTCGCTTGACGCTGCTG,5.13,4.38,3.91,5.28,4.71,5.31,4.49
CCGATTAACATCAATGGGATTTCTGATGTTAATCGGGTCTTGATTCGCTTGACGCTGCTG,2.83,2.72,2.22,1.38,5.37,2.47,2.6
CCGATTAACATCAGGGGGAAAACTGATGTTAATCGGGTCTTGATTCGCTTGACGCTGCTG,8.4,8.08,9.8,11.7,7.59,7.21,7.47
CCGATTAACATCAGCAATCCCCCTGATGTTAATCGGGTCTTGATTCGCTTGACGCTGCTG,7.85,6.26,6.95,4.31,5.79,5.16,6.73
CCGATTAACATCAGGGGATGTTATGATGTTAATCGGGTCTTGATTCGCTTGACGCTGCTG,5.57,6.43,7.06,3.17,5.86,5.53,5.29
CCGATTAACATCAAAAACCCCCTTGATGTTAATCGGGTCTTGATTCGCTTGACGCTGCTG,10.4,10.3,10.9,2.93,10.9,9.31,8.33
CCGATTAACATCATGGGGGGAAATGATGTTAATCGGGTCTTGATTCGCTTGACGCTGCTG,6.36,6.46,7.43,9.84,4.25,5.5,6.02
CCGATTAACATCAAGCAATCCCCTGATGTTAATCGGGTCTTGATTCGCTTGACGCTGCTG,6.44,6.39,6.94,2.5,5.11,4.53,5.37
CCGATTAACATCAGGGAAACACATGATGTTAATCGGGTCTTGATTCGCTTGACGCTGCTG,2.17,2.95,3.46,3.05,6.06,3.52,1.39
CCGATTAACATCACCGGGGATAGTGATGTTAATCGGGTCTTGATTCGCTTGACGCTGCTG,3.55,2.68,3.34,3.83,2.1,1.82,2.98
CCGATTAACATCAAAGTCCCCCCTGATGTTAATCGGGTCTTGATTCGCTTGACGCTGCTG,7.56,6.37,5.95,9.05,7.85,6.3,5.64

Sequence,binding signal [1] [z-score],binding signal [2] [z-score],binding signal [3] [z-score],binding signal [4] [z-score],binding signal [5] [z-score],binding signal [6] [z-score],binding signal [7] [z-score]
CCGATTAACATCAAGTTTCCCCCTGATGTTAATCGGGTCTTGATTCGCTTGACGCTGCTG,8.07,8.22,11.2,11.4,4.83,6.51,7.11
CCGATTAACATCACGGGAATACCTGATGTTAATCGGGTCTTGATTCGCTTGACGCTGCTG,4.13,3.29,2.87,3.47,6.3,5.81,1.75
CCGATTAACATCAAATTTCCCGGTGATGTTAATCGGGTCTTGATTCGCTTGACGCTGCTG,4.14,4.99,4.8,6.34,3.56,4.88,4.39
CCGATTAACATCACAAAATTCCCTGATGTTAATCGGGTCTTGATTCGCTTGACGCTGCTG,5.93,8.61,8.58,5.01,6.16,6.82,6.04
CCGATTAACATCAGCAAATCCCCTGATGTTAATCGGGTCTTGATTCGCTTGACGCTGCTG,6.73,7.25,9.83,2.93,5.54,5.19,6.91
CCGATTAACATCAATTCCCCTGATGATGTTAATCGGGTCTTGATTCGCTTGACGCTGCTG,6.84,7.45,9.02,5.73,3.81,4.89,5.75
CCGATTAACATCAGGAAGCCCCCTGATGTTAATCGGGTCTTGATTCGCTTGACGCTGCTG,6.62,5.72,3.93,1.49,7.8,7.03,5.74
CCGATTAACATCACTGGATTCCCTGATGTTAATCGGGTCTTGATTCGCTTGACGCTGCTG,3.07,2.76,3.56,2.61,4.48,2.82,1.36
CCGATTAACATCACGAATCCCCCTGATGTTAATCGGGTCTTGATTCGCTTGACGCTGCTG,8.06,6.45,7.96,5.16,6.03,5.26,6.72
CCGATTAACATCAGGTATCCCCATGATGTTAATCGGGTCTTGATTCGCTTGACGCTGCTG,5.17,3.31,4.07,3.11,5,3,3
CCGATTAACATCAGGGAATCACCTGATGTTAATCGGGTCTTGATTCGCTTGACGCTGCTG,6.2,6.62,6.17,2.45,10.3,6.99,5.35
CCGATTAACATCAGAAAGTCCCCTGATGTTAATCGGGTCTTGATTCGCTTGACGCTGCTG,8.98,9.38,8.58,3.84,9.11,7.8,7.42
CCGATTAACATCAGGGGGTATAATGATGTTAATCGGGTCTTGATTCGCTTGACGCTGCTG,5.4,3.26,4.36,5.2,3.02,3.48,4.16
CCGATTAACATCACAAGTTCCCCTGATGTTAATCGGGTCTTGATTCGCTTGACGCTGCTG,7.44,7.71,8.61,7.27,6.56,6.21,5.93
CCGATTAACATCAGAATTCCCCATGATGTTAATCGGGTCTTGATTCGCTTGACGCTGCTG,8.83,10.3,9.9,7.04,6.72,6.99,6.62
CCGATTAACATCAAAATCCCAGGTGATGTTAATCGGGTCTTGATTCGCTTGACGCTGCTG,2.06,1.42,1.85,1.6,5.57,2.06,3.17
CCGATTAACATCACATGTTTCCCTGATGTTAATCGGGTCTTGATTCGCTTGACGCTGCTG,2.33,3.31,4.21,4.5,1.48,4.01,1.17
CCGATTAACATCAGGGAAATCACTGATGTTAATCGGGTCTTGATTCGCTTGACGCTGCTG,3.41,4.78,4.63,2.62,8.27,5.99,4.18
CCGATTAACATCAGGGGGGTAGATGATGTTAATCGGGTCTTGATTCGCTTGACGCTGCTG,4.07,3.34,3.24,5.47,3.11,3.59,3.2
